Test results: PubChem BioAssay AID372 (MTDP, 2006)
About 770 (0.77%) of roughly 100,000 compounds were called active. Shown is part of a subset that was picked to be rich in actives. Values without a mark were called inactive. No stated cut-off is given here; in the data, active means inhibition above about 50%; inactive means the rest.

target: Gag-Pol polyprotein (Human immunodeficiency virus type 1 group M subtype B (isolate HXB2)) (UniProt P04585); test: RNase H inhibition, HIV 1 Gag Pol polyprotein, FRET biochemical assay, screening (AID 372); conditions: HIV-1 RT RNase H, FRET RNA/DNA substrate fluorescence; at 10 µM; hits give high values

Row | SMILES | inhibition
1 | Cc1cc2nn(-c3ccc(Cl)cc3)nc2cc1NC(=O)c1cc(Cl)ccc1Cl | 52% (active)
2 | COc1ccccc1C/C(N)=N/OC(=O)Cc1ccc(Cl)cc1 | 22%
3 | O=C1NC(=O)/C(=C\c2ccc(-c3ccc(C(=O)O)cc3)o2)S1 | 6%
4 | Oc1c(Br)cc(Br)cc1/C=N/Nc1nnc2c(n1)[nH]c1ccccc12 | 2%
5 | COc1ccc(/C(C)=N/OCC(=O)N2CCN(C(c3ccccc3)c3ccccc3)CC2)cc1OC | 51% (active)
6 | NC1=NC(=O)/C(=C/c2ccc(OC(=O)c3cccc4ccccc34)cc2)S1 | 20%
7 | CS(=O)(=O)N1CCN(Cc2ccccc2Cl)CC1 | 0%
8 | CCOC(=O)C1=C(C)N=c2s/c(=C\c3ccc(-c4ccc(C)c([N+](=O)[O-])c4)o3)c(=O)n2C1c1ccc(OC)cc1 (stereo not given) | 21%
9 | COc1ccc2ccccc2c1C=Nc1ccc(C)cc1O | 27%
10 | O=C(/C=C/c1cccc([N+](=O)[O-])c1)Nc1ccc2oc(-c3ccccc3)nc2c1 | 31%
11 | COc1cc(/C=N\NC(=O)C2COc3cc4ccccc4cc3O2)ccc1OCc1ccccc1 (stereo not given) | 14%
12 | CC1=NN(c2ccccc2)C(=O)/C1=C\c1ccc(-c2cc([N+](=O)[O-])ccc2O)o1 | 30%
13 | CCOC(=O)c1ccc(NC(=O)c2ccc([N+](=O)[O-])o2)cc1 | 50% (active)
14 | COC(=O)C1=C(C(=O)OC)SC(=C2C(=S)C(C)(C)N(C(=O)/C=C/c3ccc(OC)cc3)c3ccc(C)cc32)S1 | 22%
15 | CC1SC(c2cccc(Cl)c2)NC1=O (stereo not given) | 0%
16 | CCc1nnc(NC(=O)CCCOc2ccc(Cl)cc2Cl)s1 | 1%
17 | COc1ccccc1/C=N\N(C)c1nc(-c2ccccc2)cc(-c2ccccc2)n1 | 17%
18 | CCCOc1ccc(/C=C2/C(=O)NC(=O)N2C(C)=O)cc1OC | 0%
19 | COc1cccc(C(=O)Nc2ccc(-c3cc4ccccc4oc3=O)cc2)c1 | 45%
20 | O=C(N/N=C/c1cc([N+](=O)[O-])ccc1Cl)c1cc2ccccc2o1 | 35%
21 | CCCC1=C(C(=O)OCC)C(c2cc(C)c(OC)cc2C)C(C#N)=C(N)O1 (stereo not given) | 2%
22 | CCOC(=O)c1sc(N/N=C/c2ccccc2C(F)(F)F)nc1C | 15%
23 | COc1cc([N+](=O)[O-])ccc1NC(=O)c1ccccc1 | 16%
24 | C/C(=N/NC(=O)c1ccc2c(c1)OCO2)c1ccc(Br)s1 | 13%
25 | CCN1C(=O)NC(c2ccc(Br)cc2)C(C(=O)OCCOC)=C1C (stereo not given) | 0%
26 | O=C(O)c1ccc(Oc2ccc3c(c2)C(=O)N(c2ccc([N+](=O)[O-])cc2)C3=O)cc1 | 3%
27 | COc1ccccc1CC(=O)Nc1nccs1 | 14%

Row | SMILES | inhibition
28 | Cc1ccc(/C=C2\SC(=S)N(CCC(=O)Nc3ccc(S(=O)(=O)Nc4nccs4)cc3)C2=O)cc1 | 23%
29 | CCC(C(=O)Nc1cc(Cl)ccc1OC)c1ccccc1 (stereo not given) | 29%
30 | COc1ccc(OC)c(N2C(=O)NC(=O)C(=Cc3cccs3)C2=O)c1 | 1%
31 | CC1=NN(c2nc(-c3ccc(Cl)cc3)cs2)C(=O)/C1=C\c1ccc2c(c1)OCO2 | 57% (active)
32 | Cc1ccc(Cl)cc1NC(=O)/C(C#N)=C\c1ccc(I)o1 | 9%
33 | COc1cc(/C=C2/C(=O)NN(c3ccc(C)c(C)c3)C2=O)ccc1O | 25%
34 | Clc1cccc(Cl)c1OCCCN1CCCC1 | 7%
35 | CC1=NN(c2ccc(S(N)(=O)=O)cc2)C(=O)/C1=C\c1ccc(-c2cccc([N+](=O)[O-])c2)o1 | 57% (active)
36 | O=C(O)c1cccc(N2C(=O)c3ccc(Br)cc3C2=O)c1 | 1%
37 | Cc1ccc(N=C2NC(=O)/C(=C/c3ccc(-c4ccc(Cl)c([N+](=O)[O-])c4)o3)S2)cc1Cl | 31%
38 | O=C1NC(=S)S/C1=C\c1ccc(-c2ccc(Cl)c(C(=O)O)c2)o1 | 18%
39 | COc1cc(/C=N/N2C(=O)C3C4C=CC(CC4)C3C2=O)cc(I)c1O (stereo not given) | 0%
40 | Cc1cccc(N2C(=O)c3ccc(-c4nc5ccccc5c(=O)o4)cc3C2=O)c1 | 37%
41 | N/C(Cc1ccc([N+](=O)[O-])cc1)=N\OC(=O)c1ccc([N+](=O)[O-])cc1 | 6%
42 | NC1=NC(=O)/C(=C/c2cc(Br)ccc2OCc2ccccc2)S1 | 9%
43 | COc1ccc(CNC(=O)CN(Cc2ccccc2)S(=O)(=O)c2ccccc2)cc1 | 10%
44 | CC(=O)/C(=C(/C)O)c1ncc(-c2ccccc2)s1 | 12%
45 | CC(=O)N(C1=C(Cl)C(=O)c2ccccc2C1=O)c1ccc(Br)cc1 | 69% (active)
46 | COC(=O)CCCCCN1C(=O)c2ccccc2C1=O | 6%
47 | C=C(C)C(C)(C#CCN1CCCCC1)OC(C)=O (stereo not given) | 8%
48 | CCCC(=O)Nc1ccc(N2CCOCC2)c(Cl)c1 | 0%
49 | O=c1oc(/C=C\c2ccccc2)nc2ccc(Cc3ccc4nc(/C=C\c5ccccc5)oc(=O)c4c3)cc12 | 7%
50 | Brc1ccc(/C=N/Nc2ncnc3c2cnn3-c2ccccc2)cc1 | 6%
51 | O=C(/C=C/c1ccc(-c2ccc(Cl)cc2Cl)o1)c1ccc(F)cc1 | 27%
52 | Cc1c(N2C(=O)S/C(=C\c3cccc([N+](=O)[O-])c3)C2=O)c(=O)n(-c2ccccc2)n1C | 59% (active)
53 | COc1ccc(C2=CC(=O)c3ccccc3C2=O)cc1 | 40%
54 | O=C(Cc1ccc(Cl)cc1)Nc1ccc2nn(-c3ccc(Cl)cc3)nc2c1 | 51% (active)

Row | SMILES | inhibition
55 | COc1ccc(CNC(=O)c2ccc(Cl)c(Cl)c2)cc1 | 8%
56 | Cn1c(=O)c2[nH]c(N/N=C(/C#N)C(N)=O)nc2n(C)c1=O | 8%
57 | CCOC(=O)c1ccc(N2NC(=O)/C(=C/c3cc(I)cc(I)c3O)C2=O)cc1 | 57% (active)
58 | CCOC(=O)C1=C(C)N=c2s/c(=C\c3ccc(-c4ccc(Cl)cc4[N+](=O)[O-])o3)c(=O)n2C1c1ccc(OC)cc1 (stereo not given) | 43%
59 | Cc1ccc(/C=C2\SC(=Nc3ccc(F)cc3)NC2=O)o1 | 26%
60 | COc1ccc(/C=C2/SC(=S)N(C)C2=O)cc1O | 43%
61 | O=c1/c(=C/c2ccc(-c3ccccc3)o2)sc2nc3ccccc3n12 | 9%
62 | CCN(CC)c1ccc(Nc2nc(-c3sc(N)nc3C)cs2)cc1 | 28%
63 | CN(C(=O)c1ccc(Cl)c([N+](=O)[O-])c1)c1ccccc1 | 17%
64 | C#CCSc1nc(C)cc(C)c1C#N | 13%
65 | CS(=O)(=O)N(Cc1ccc(C(=O)Nc2cccc(C(F)(F)F)c2)cc1)c1cccc(Cl)c1 | 0%
66 | Cc1ccc(N(CC(=O)NCCOc2ccc(F)cc2)S(=O)(=O)c2ccccc2)cc1C | 5%
67 | Cc1cc2ncn(S(=O)(=O)c3ccc(Cl)c([N+](=O)[O-])c3)c2cc1C | 23%
68 | O=C(Nc1ccc(F)cc1)Nc1nnc(CSCc2ccccc2Cl)s1 | 23%
69 | CCc1ccc2oc(-c3ccc(NC(=S)NC(=O)c4cccc(F)c4)cc3)nc2c1 | 59% (active)
70 | Cc1cc(=O)[nH]c(SCC(=O)c2ccc(O)c(O)c2)n1 | 50% (active)
71 | COc1ccc(C(=O)NC(=S)Nc2ccc(-c3nc4cc(Cl)ccc4o3)cc2)cc1[N+](=O)[O-] | 53% (active)
72 | CCc1ccc(-n2nc(C)c3c(C)cc(=O)oc32)cc1 | 7%
73 | O=[N+]([O-])c1ccc(N/N=C/c2cc(Br)c(O)c(Br)c2)cc1 | 24%
74 | COC(=O)c1ccc(N2C(=O)C3C(C2=O)C2(c4ccccc4)C(=O)C3(c3ccccc3)C(c3ccc(OC)cc3)=C2c2ccc(OC)cc2)cc1 (stereo not given) | 57% (active)
75 | O=C(N/N=C/c1ccc2ccccc2c1)c1ccc(O)c(O)c1 | 73% (active)
76 | CCOC(=O)c1sc(NC(=O)c2cc(Cl)ccc2OC)c(C(N)=O)c1C | 2%
77 | O=c1[nH]c(=O)n(-c2ccccc2Cl)c(O)c1C=C1C=CC=N1 | 0%
78 | O=C(/C=C/c1ccccc1)Nc1ccc(-c2nnc(-c3ccco3)o2)cc1 | 0%
79 | O=S(=O)(N=C1C(Cl)=C(Cl)C(=NS(=O)(=O)c2ccccc2)C(Cl)=C1Cl)c1ccccc1 | 31%
80 | COc1cc(C(=S)N2CCCCC2)ccc1O | 0%
81 | O=C(N/N=C/c1cccc(O)c1O)c1ccc(O)cc1 | 32%

Row | SMILES | inhibition
82 | Cc1ccc(-c2ccccc2)n1-c1ccc(O)c(C(=O)O)c1 | 6%
83 | Cc1cccc(C(=O)NCC(O)c2ccccc2)c1 (stereo not given) | 11%
84 | O=C(Nc1ncc(S(=O)(=O)c2ccc([N+](=O)[O-])cc2)s1)c1ccc(Cl)cc1Cl | 6%
85 | O=C(Nc1ccc2oc(-c3ccc(F)cc3)nc2c1)c1ccc2c(c1)OCCO2 | 51% (active)
86 | Cc1cc2nc(-c3ccc(NC(=O)c4cccc([N+](=O)[O-])c4C)cc3)oc2cc1C | 15%
87 | Oc1[nH]c2ccc(Br)cc2c1N=Nc1ccc2ccccc2n1 | 52% (active)
88 | CCOc1ccc(C(=O)NC(=S)Nc2ccc(Br)cn2)cc1Cl | 56% (active)
89 | Cc1ccc(F)cc1Nc1nnc(-c2cc3c(ccc4ccccc43)oc2=O)s1 | 5%
90 | COc1ccc(C(=O)NC(=S)Nc2ccc(-c3nc4ccccc4o3)cc2)cc1Br | 20%
91 | CCN1C(=O)/C(=C\c2ccc(O)c(O)c2)SC1=S | 81% (active)
92 | COc1ccc(-c2nc3cc(NC(=S)NC(=O)c4ccccc4OC)ccc3o2)cc1Cl | 13%
93 | O=C(O)c1ccc(-c2ccc(/C=C3/SC(=O)N(c4ccccc4)C3=O)o2)cc1 | 15%
94 | CC(=O)COc1ccc2c(c1)oc(=O)c1ccccc12 | 7%
95 | CCCC1=C(C(=O)OCC)C(c2cccs2)C(C#N)=C(N)O1 (stereo not given) | 56% (active)
96 | COc1ccc(N2C(=O)/C(=C\c3ccc(O)c(O)c3)SC2=S)cc1 | 77% (active)
97 | O=C(COc1cc(O)c2c(=O)cc(-c3ccccc3)oc2c1)c1ccccc1 | 3%
98 | CCOC(=O)C1=C(C)N=c2s/c(=C/c3ccc(-c4cc([N+](=O)[O-])ccc4OC)o3)c(=O)n2C1c1cccs1 (stereo not given) | 8%
99 | COc1ccc(C(=O)NC(NC(=O)c2ccc(OC)c(OC)c2)c2ccc(Br)cc2)cc1OC | 6%
100 | COc1cc(C=O)ccc1OCCOc1cccc(C)c1C | 12%
101 | Cc1ccc2oc(-c3ccc(NC(=O)/C=C\c4ccccc4)cc3)nc2c1 | 52% (active)
102 | CC(=O)C1(C)CC(C#N)(C#N)C(C#N)=C1N (stereo not given) | 0%
103 | COc1ccc(-n2c(O)c(C=Nc3ccc(Cl)cc3)c3ccccc3c2=O)cc1 | 11%
104 | CC1=C(C(=O)Nc2ccc(C)cc2)C(c2ccc(Br)cc2)NC(=S)N1 (stereo not given) | 10%
105 | Cc1sc2nc(SCC(=O)c3ccc(O)c(O)c3)[nH]c(=O)c2c1C | 75% (active)
